Results reported in article PMC4336329 (PLoS ONE, 2015).
Hit rate of the full screen: of about 310,000 compounds, about 14,000 (4.5%) showed an effect of 50% or more. The effect is printed as a negative number. This excerpt belongs to a sample that is enriched for strong results.

The compounds below were run against human ether-à-go-go-related gene (hERG) potassium channel (human, UniProt Q12809) (assay: primary screen, population patch clamp on CHO cells stably expressing hERG; higher = less effect of the substance).
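Also: peak tail current of the secondary pulse compared with the same well before compound.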

human ether-à-go-go-related gene (hERG) potassium channel, sequence (Q12809 whole entry, looked up): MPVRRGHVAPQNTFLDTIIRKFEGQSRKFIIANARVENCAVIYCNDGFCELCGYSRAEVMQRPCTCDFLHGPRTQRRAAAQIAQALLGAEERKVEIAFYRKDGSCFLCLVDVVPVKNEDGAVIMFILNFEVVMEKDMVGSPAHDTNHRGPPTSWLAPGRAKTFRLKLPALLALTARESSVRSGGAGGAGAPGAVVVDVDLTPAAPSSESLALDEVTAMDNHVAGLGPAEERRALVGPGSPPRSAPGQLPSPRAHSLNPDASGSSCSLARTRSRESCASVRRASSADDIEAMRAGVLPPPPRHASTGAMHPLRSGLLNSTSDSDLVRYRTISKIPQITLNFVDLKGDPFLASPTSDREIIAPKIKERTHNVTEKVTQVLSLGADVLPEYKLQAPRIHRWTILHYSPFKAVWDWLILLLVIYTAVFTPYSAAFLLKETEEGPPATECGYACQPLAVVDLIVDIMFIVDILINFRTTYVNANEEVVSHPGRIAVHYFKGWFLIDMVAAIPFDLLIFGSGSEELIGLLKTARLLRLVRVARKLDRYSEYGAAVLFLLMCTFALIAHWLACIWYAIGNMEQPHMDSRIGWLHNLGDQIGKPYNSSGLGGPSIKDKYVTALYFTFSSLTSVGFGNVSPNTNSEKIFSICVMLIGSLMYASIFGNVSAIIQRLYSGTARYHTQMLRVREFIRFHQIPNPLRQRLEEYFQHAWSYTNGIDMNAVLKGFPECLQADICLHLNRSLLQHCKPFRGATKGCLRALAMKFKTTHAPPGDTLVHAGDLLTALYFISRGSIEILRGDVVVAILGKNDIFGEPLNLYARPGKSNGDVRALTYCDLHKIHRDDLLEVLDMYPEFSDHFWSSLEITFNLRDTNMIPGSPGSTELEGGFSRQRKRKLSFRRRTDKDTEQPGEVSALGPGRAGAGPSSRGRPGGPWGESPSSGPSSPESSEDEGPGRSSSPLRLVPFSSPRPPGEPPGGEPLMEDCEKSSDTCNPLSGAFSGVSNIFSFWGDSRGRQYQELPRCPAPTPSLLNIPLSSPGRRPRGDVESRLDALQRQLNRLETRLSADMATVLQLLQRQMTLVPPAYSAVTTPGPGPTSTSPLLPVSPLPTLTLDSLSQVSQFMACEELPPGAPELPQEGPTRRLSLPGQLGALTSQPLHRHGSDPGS

SMILES	hERG current change (%, negative = inhibition) at 10uM [%]
Cc1ccc(SCCNS(=O)(=O)c2ccc3c(c2)OCCO3)cc1	2.17
CCOc1ccc(NC(=O)CSc2n[nH]c(N)n2)c([N+](=O)[O-])c1	-6.62
O=C(c1cccnc1Cl)N(Cc1ccccc1)Cc1ccccc1	-17.7
O=C(CNC(=O)Cc1cccc2ccccc12)NCc1ccccc1F	14.8
COc1ccc(C(CNC(=O)c2oc3ccc(C)cc3c2C)N2CCCCC2)cc1 (centres unmarked)	6.26
CCOC(=O)c1cc2c(=O)n3ccccc3nc2n(CCCOC)c1=NC(=O)C(C)(C)C	-7.42
C=C(C)c1cccc(C(C)(C)NC(=O)NC2CCN(Cc3ccccc3)CC2)c1.Cl	-55.5
COc1ccc(C(=O)Nc2ccc3c(c2)nc(CN2CCCC2)n3C)cc1	-44.4
CCN(C(=O)COC(=O)c1cc(S(=O)(=O)N2CCOCC2)c(Cl)cc1Cl)C1CCS(=O)(=O)C1 (centres unmarked)	9.86
Cn1nc(-c2ccccc2)cc1NC(=O)c1cccs1	5.18
CCOC(=O)c1c(NC(=O)CN2CCCc3ccccc32)sc(C(C)=O)c1C	5.24
COc1ccc(-n2nnc3c(SCC(=O)Nc4ccccc4F)ncnc32)cc1	18.9
Cc1cccc(C(=O)N2CCCC(N3CCN(c4ccc(F)cc4)CC3)C2)n1 (centres unmarked)	-48.4
Cc1sc2ncnc(NCC(c3ccco3)N(C)C)c2c1C.O=C(O)C(=O)O (centres unmarked)	-33.7
COc1ccc(-c2c(C(C)=O)c(C)nc3sc4c(=O)[nH]nnc4c23)cc1	8.95
CCOC(=O)c1sc2nc(CC(=O)OC)nc(NCCN(CC)CC)c2c1C	-62.7
CCN(CC(=O)Nc1c(F)cccc1F)C(=O)Cc1ccccc1	-1.53
Br.C=CCn1c(C)csc1=Nc1ccccc1C	4.02
O=C(CN1C(=O)NC2(CCCCCC2)C1=O)c1ccc(OC(F)F)cc1OC(F)F	-35
O=C1CCN(CCc2ccccc2)CCN1CCSc1ccc(Br)cc1	-80.1

SMILES	hERG current change (%, negative = inhibition) at 10uM [%]
O=C(c1ccc(F)cc1)C1CCN(C(=S)Nc2ccccc2)CC1	-28.8
CSc1ccc(-c2sc(Nc3ccccc3)n[n+]2-c2ccc(F)cc2)cc1.[Cl-]	1.55
CC(=O)NCCNC(=O)c1cccc(NS(=O)(=O)c2ccc3c(c2)OCCO3)c1	-2.65
Cc1[nH]c2ccccc2c1/C=N\NC(=O)c1ccco1	11.1
CCC(C)(C)c1ccc(OCCCC[n+]2ccc(C)cc2)c(C(C)(C)CC)c1.[Br-]	-75.7
CCN(CC(=O)Nc1ccc2c(c1)OCCO2)C(=O)CSCC(=O)Nc1ccc(C)cc1	-31.1
Cc1cc(C)c(NC(=O)CCCOC(=O)C2=COCCO2)c(C)c1	16.1
CC(C(=O)Nc1cccc(S(=O)(=O)N2CCOCC2)c1)N1CCN(C/C=C/c2ccccc2)CC1 (centres unmarked)	-75
Cc1ccc(C)c(N2CCN(CCCNC(=O)CCn3c(=O)c4cccn4c4cccnc43)CC2)c1	-70
CC(=O)Nc1ccc(/C(C)=N/NC(=O)c2ccc(CN3CCOCC3)cc2)cc1	25.2
O=C(CSc1nnc(-c2cccnc2)n1Cc1ccco1)c1ccc(Cl)c(Cl)c1	-45.2
CCn1nc(C)cc1C(=O)N1CCCC(N2CCN(c3cccc(Cl)c3)CC2)C1 (centres unmarked)	-35
CCSc1ccccc1C(=O)Nc1cccnc1	-5.83
CCOc1ccc(Cl)cc1CNCCc1ccc(F)cc1.Cl	-48
COc1ccc(C(C(O)C(=O)c2c[nH]c3ccccc23)N2CCN(c3ccc(OC)cc3)CC2)cc1 (centres unmarked)	-7.36
CC(C)OCC(O)CN1CCN(CC(O)COc2ccc3c(c2)OCO3)CC1 (centres unmarked)	-33.3
O=C(C1CCCN(Cc2ccccc2F)C1)N1CCc2ccccc2C1.O=C(O)C(=O)O (centres unmarked)	-22.6
CCCN(CC(=O)Nc1ccccc1C)C(=O)CSc1ccccc1C	7.42
N/C(=N\OS(=O)(=O)c1ccc2ccccc2c1)c1cccnc1	5.24
O=C(NCc1ccccc1Cl)c1ccc2c(=O)n(CC3CCCO3)c(=S)[nH]c2c1 (centres unmarked)	10.1

SMILES	hERG current change (%, negative = inhibition) at 10uM [%]
Cc1ccccc1N(CC(=O)NCCSC1CCCCC1)S(=O)(=O)c1ccccc1	-16
Cc1sc2nc(SCC(=O)N3CCN(CCO)CC3)n(-c3ccccc3)c(=O)c2c1C	-3.7
Cc1cc(C)n(C(=O)c2cc(F)c(F)cc2C)n1	4.1
CC1(C)N(OCc2ccccc2)C(=O)C(=O)N(OCc2ccccc2)C1(C)C	-6.11
CCOC(=O)CCNC(=O)N1CCCC(C(=O)c2cccc(OC(C)C)c2)C1 (centres unmarked)	-10.3
O=C(Nc1ccc([N+](=O)[O-])cc1Cl)c1cc(Cl)ccc1O	7.32
Cn1c(=O)cc(OCC(=O)NCCCN2CCN(c3cccc(Cl)c3)CC2)c2ccccc21	-50.8
O=S(=O)(c1ccccc1)c1nc(-c2ccco2)oc1NCCCn1ccnc1	-65.6
COc1ccc(-c2csc(NC(=O)C3CCN(C(=O)c4ccc(F)cc4)CC3)n2)cc1OC	-13.8
OCC1(CCc2ccccc2)CCCN(CCCC(F)(F)F)C1 (centres unmarked)	-51.7
CCn1c(SCC(=O)N/N=C/C=C\c2ccccc2[N+](=O)[O-])nc2ccccc21	-63.8
COc1ccc(CCC(=O)Nc2cc(S(=O)(=O)N3CCOCC3)ccc2OC(C)C)cc1	-34.8
Cl.O=C(CN1CCCC1)Nc1cccc(Cl)c1	-3.66
O=C(N/N=C/c1cccnc1)c1cccc(F)c1	2.67
CCOc1ccc(S(=O)(=O)N2CCN(C(=O)c3ccc(-n4cncn4)c([N+](=O)[O-])c3)CC2)cc1	-71.5
CC(=O)Nc1ccc(NS(=O)(=O)c2ccc(-c3cnc(C4CC4)o3)cc2)cc1	3.37
CC(=O)N(Cc1ccco1)Cc1cc2cccc(C)c2n2nnnc12	-3.36
COc1ccc(NS(=O)(=O)c2cccc(C(=O)NCC3(N(C)C)CCCCC3)c2)cc1	-40.6
O=C(OCC(=O)N1CCCC1)c1ccc(NS(=O)(=O)c2cccs2)cc1O	17.1
